Reference: publication PMC5540273 (PLoS ONE, 2017)

What follows are compounds tested on T1, AMPK-alpha1. Details: concentration: 1 μM, replicates: in singlicate; n = 1.
T1 construct: gene PRKAA1
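Further: KINOMEscan kinase panel screen.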

Row | Compound | %Inh
1 | Cl.c1ccc(-c2ccc3c(Nc4ccc5[nH]ccc5c4)ccnc3c2)nc1 [GW440138] | 0%
2 | Nc1n[nH]c2cnc(-c3ccccc3)cc12 [SB-642124] | 0%
3 | CN(C)Cc1ccc(-c2ccc3c(Nc4ccc(Oc5ccccn5)cc4)ccnc3c2)o1 [GW567148] | 8%
4 | CC(C)(C)c1ccc2nccc(Nc3cccc(O)c3)c2c1 [GW856795] | 0%
5 | O=c1[nH]cc(-c2ccc(N3CCOCC3)cc2)c2sc(-c3cn[nH]c3)cc12 [GSK2276055] | 0%
6 | O=C(Nc1n[nH]c2cc(-c3ccoc3)ccc12)C1CC1 [SB-738481] | 0%
7 | CC(=O)N1CCN(c2ccc(Nc3nccc(-c4sc(C(C)C)nc4-c4cccc(NS(=O)(=O)c5cccc(Cl)c5)c4)n3)cn2)CC1 [GSK1660437] | 48%
8 | COc1cc2c(cc1OCCN1CCNCC1)ncc1c3ccc(C#N)cc3[nH]c21 | 15%
9 | CNC(=O)c1ccccc1Nc1nc(Nc2ccc(N3CCOCC3)cc2)ncc1Cl.Cl [GSK1576028] | 99.2%
10 | Oc1cc(Nc2ccnc3cc(I)ccc23)ccc1F [GW552771] | 15%
11 | COc1cccc(C2=C(Nc3ccc(Cl)c(C(=O)O)c3)C(=O)NC2=O)c1 [SB-390769] | 6%
12 | O=C(Nc1cccc(-c2nn3ccccc3c2-c2ccnc(Nc3cccc(F)c3)n2)c1)c1c(F)ccc(F)c1Cl [GSK357952] | 20%
13 | O=C(Nc1cccc(Oc2ccc3nc(NC(=O)C4CC4)cn3n2)c1)c1ccccc1C(F)(F)F | 0%
14 | CSc1cccc2c(-c3ccncn3)c(-c3ccc(F)cc3)nn12 [GW514786] | 32%
15 | Cn1cc(-c2[nH]c3cc(NC(=O)[C@H](N)C4CCCCC4)cc4c3c2C=NNC4=O)cn1 | 94.1%
16 | COc1ccc(CNC(=O)NC2CCN(c3ccnc(Nc4ccc(F)cc4)n3)CC2)cc1 [GSK1379788] | 0%
17 | COc1cccc(NC(=O)NC2CCN(c3ccnc(Nc4cc(OC)c(OC)c(OC)c4)n3)C2)c1 (stereo not shown) [GSK1379763] | 0%
18 | O=C(Nc1n[nH]c2nc(-c3ccc(O)cc3)ccc12)C1CC1 [SB-710363] | 0%
19 | CN1CCN(CCCNc2nccc(-c3c(-c4ccc(F)cc4)nn4cc(C(F)(F)F)ccc34)n2)CC1 [GW621581] | 0%

Row | Compound | %Inh
20 | c1ccc(-c2n[nH]cc2Nc2ccnc3ccccc23)nc1 [GW694077] | 0%
21 | CCc1ccc(-c2ccc3c(c2)-c2c(cnn2C)S(=O)(=O)N3C)cc1 | 0%
22 | NCCCC(NC(=O)c1cc(Br)c(-c2ccnc3[nH]ccc23)s1)c1ccccc1.O=C(O)C(F)(F)F.O=C(O)C(F)(F)F (stereo not shown) [GSK1287544] | 17%
23 | Nc1ncc(-c2cccnc2)c2scc(-c3ccc4c(c3)CCN4C(=O)Cc3ccccc3)c12 [GSK683281] | 97.4%
24 | Cl.c1ccc(-c2ccc3c(Nc4ccc5[nH]ncc5c4)ccnc3c2)nc1 [GW440137] | 0%
25 | Cc1ccc(C)c(NC(=O)NC2CCN(c3ccnc(Nc4ccc(F)cc4)n3)C2)c1 (stereo not shown) [GSK1379720] | 7%
26 | COc1cc(Nc2nccc(-c3c(-c4cccc(NC(=O)c5c(F)cccc5F)c4)nn4ccccc34)n2)cc(OC)c1OC [GSK323521] | 20%
27 | Fc1ccc(-c2ncn(C3CCNCC3)c2-c2ccnc(Oc3ccc(-c4ccccc4)cc3)n2)cc1 [SB-245391] | 7%
28 | COc1cc(Nc2ncc3c(C)nc(-c4cc5ccccc5[nH]4)n3n2)cc(OC)c1OC [GW869516] | 89%
29 | Clc1ccc(-c2nn3ncccc3c2-c2ccnc(Nc3ccc4c(c3)OCCO4)n2)cc1 [GW829116] | 0%
30 | c1ccc(-c2cnc3nccnn23)cc1 [AH20685] | 0%
31 | O=C(Nc1ccccc1F)NC1CCN(c2ccnc(Nc3ccc(F)cc3)n2)CC1 [GSK1379800] | 14%
32 | Cc1occc1-c1ncc(OC[C@@H](N)Cc2c[nH]c3ccccc23)cc1-c1ccc2[nH]nc(C)c2c1.O=C(O)C(F)(F)F [GSK682037] | 12%
33 | C[C@@H]1CC[C@@H](C(=O)Nc2ccccc2)CN1c1cc(-c2ccc3c(N)n[nH]c3c2)nc(N)n1 [GSK2286062] | 13%
34 | COc1cc(Nc2nccc(-c3c(-c4cccc(NC(=O)c5c(F)cccc5F)c4)nn4ncccc34)n2)cc(OC)c1OC [GSK327238] | 9%
35 | C[C@@H](Oc1cc(-n2cnc3cc(-c4ccnc(NCCS(C)(=O)=O)c4)ccc32)sc1C(N)=O)c1ccccc1Cl [GSK907232] | 0%
36 | CN1CCN(Cc2cccc(-c3ccc4c(Nc5ccc(Oc6ccccc6)cc5)ccnc4c3)c2)CC1 [GW578342] | 8%
37 | Cc1ccc(S(=O)(=O)Nc2ccc(Nc3nccc(Nc4cccc5[nH]ncc45)n3)cc2)cc1 [GSK581271] | 0%
